Measured values: PubChem BioAssay (EPA / NIEHS)
Inconclusive results are not listed. Active and inactive are the calls of the source. How the source made its calls: active means hit-call score of the fitted dose curve at least 0.9, where 1 is the maximum; inconclusive means response in the unintended direction; inactive means score below 0.9.

Assays:
[1] = tested on: rat Monoamine Oxidase, MAO-A, Peripheral (MAOAP), gene 29253; experiment: NVS_ENZ_rMAOAP: NovaScreen (NVS) Enzymatic Assay for rat Monoamine Oxidase, MAO-A, Peripheral (MAOAP) (AID 2283237)
Method in brief: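 Scintillation counting tracked MAO-A activity in a cell-free rat liver mitochondrial membrane prep, read 1.17 hours after compound addition. Single-point duplicate testing at 25 uM preceded concentration-response follow-up; activity was fitted relative to DMSO.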

[2] = tested on: rat Monoamine Oxidase, MAO-A, Central (MAOAC), gene 29253; experiment: NVS_ENZ_rMAOAC: NovaScreen (NVS) Enzymatic Assay for rat Monoamine Oxidase, MAO-A, Central (MAOAC) (AID 2283243);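 further: potency refers to inhibition seen as signal drop below DMSO baseline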
Method in brief: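 Scintillation read-out of MAO-A activity in rat brain lysate, 1.5 h post-dosing. Primary single-concentration screen: 25 uM, duplicate; actives re-tested in concentration series. DMSO = negative control/baseline.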

[3] = biological target: human Serotonin, 5-Hydroxytryptamine Receptor 5A (5HT5A), HTR5A (gene 3361) (UniProt P47898); experiment: NVS_GPCR_h5HT5A: NovaScreen (NVS) G Protein-Coupled Receptor Assay for human Serotonin, 5-Hydroxytryptamine Receptor 5A (5HT5A) (AID 2283251)
human Serotonin, 5-Hydroxytryptamine Receptor 5A (5HT5A), HTR5A (gene 3361), sequence (P47898 whole entry, looked up): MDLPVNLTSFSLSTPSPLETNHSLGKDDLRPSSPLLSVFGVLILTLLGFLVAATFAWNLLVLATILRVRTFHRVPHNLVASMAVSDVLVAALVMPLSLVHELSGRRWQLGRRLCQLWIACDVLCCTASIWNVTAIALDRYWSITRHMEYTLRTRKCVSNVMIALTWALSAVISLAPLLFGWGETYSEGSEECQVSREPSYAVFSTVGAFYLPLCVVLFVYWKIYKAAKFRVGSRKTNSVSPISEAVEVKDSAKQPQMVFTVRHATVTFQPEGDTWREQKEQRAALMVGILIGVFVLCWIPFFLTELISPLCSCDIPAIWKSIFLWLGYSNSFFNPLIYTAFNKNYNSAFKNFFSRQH
Method in brief: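 Membranes from HEK293 cells, radioligand binding read by filtration and scintillation after 1 h. Single-concentration duplicate testing at 25 uM, then concentration-response for actives; positive-direction fitting relative to DMSO.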

[4] = biological target: guinea pig Opioid, Kappa 1 Receptor (OpiateK), OPRK1 (gene 100135587) (UniProt P41144); experiment: NVS_GPCR_gOpiateK: NovaScreen (NVS) G Protein-Coupled Receptor Assay for guinea pig Opioid, Kappa 1 Receptor (OpiateK) (AID 2283252);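 further: radioligand displacement from kappa opioid receptor in guinea pig cerebellar membranes; active means reduced radioligand binding relative to DMSO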
guinea pig Opioid, Kappa 1 Receptor (OpiateK), OPRK1 (gene 100135587), sequence (P41144 whole entry, looked up): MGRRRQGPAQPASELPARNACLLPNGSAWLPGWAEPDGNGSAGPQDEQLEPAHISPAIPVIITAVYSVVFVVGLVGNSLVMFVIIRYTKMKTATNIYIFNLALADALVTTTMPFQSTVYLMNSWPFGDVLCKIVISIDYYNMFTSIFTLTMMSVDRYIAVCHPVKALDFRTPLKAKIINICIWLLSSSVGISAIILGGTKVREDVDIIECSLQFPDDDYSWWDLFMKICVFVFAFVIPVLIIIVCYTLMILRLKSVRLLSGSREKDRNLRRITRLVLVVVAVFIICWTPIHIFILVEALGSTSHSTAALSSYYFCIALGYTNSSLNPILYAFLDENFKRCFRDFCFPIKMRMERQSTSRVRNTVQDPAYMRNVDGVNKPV
Method in brief: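 Cell-free tissue prep: guinea pig cerebellar membranes, radioligand displacement, 2 h incubation. Readout: filtration plus scintillation counting. Primary single-point 25 uM duplicate; actives retested in concentration series; DMSO negative control.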

[5] = biological target: human Serotonin, 5-Hydroxytryptamine Receptor 7 (5HT7), HTR7 (gene 3363) (UniProt P34969); experiment: NVS_GPCR_h5HT7: NovaScreen (NVS) G Protein-Coupled Receptor Assay for human Serotonin, 5-Hydroxytryptamine Receptor 7 (5HT7) (AID 2283255);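 further: hits reduce specific radioligand binding relative to DMSO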
human Serotonin, 5-Hydroxytryptamine Receptor 7 (5HT7), HTR7 (gene 3363), sequence (P34969 whole entry, looked up): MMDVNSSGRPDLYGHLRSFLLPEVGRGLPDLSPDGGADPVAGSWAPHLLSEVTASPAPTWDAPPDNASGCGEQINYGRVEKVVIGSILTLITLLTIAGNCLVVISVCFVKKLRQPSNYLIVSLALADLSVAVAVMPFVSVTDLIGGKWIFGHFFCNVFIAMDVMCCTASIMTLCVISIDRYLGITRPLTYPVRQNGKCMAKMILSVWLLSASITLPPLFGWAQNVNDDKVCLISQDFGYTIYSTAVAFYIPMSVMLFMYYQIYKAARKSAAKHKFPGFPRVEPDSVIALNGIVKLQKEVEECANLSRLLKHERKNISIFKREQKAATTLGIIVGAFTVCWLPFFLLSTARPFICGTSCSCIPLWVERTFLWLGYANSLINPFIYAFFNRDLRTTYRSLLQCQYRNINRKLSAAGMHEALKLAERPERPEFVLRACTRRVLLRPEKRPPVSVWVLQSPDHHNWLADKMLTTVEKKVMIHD
Method in brief: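 Filter-bound radioactivity counted after 1 h, with loss of specific radioligand binding fitted against DMSO. Membrane protein came from CHO cells expressing human 5HT7. Chemicals were tested first at 25 uM in duplicate, then in concentration series if active.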

[6] = biological target: rat Monoamine Oxidase, MAO-B, Peripheral (MAOBP), Maob (gene 25750) (UniProt P19643); experiment: NVS_ENZ_rMAOBP: NovaScreen (NVS) Enzymatic Assay for rat Monoamine Oxidase, MAO-B, Peripheral (MAOBP) (AID 2283242)
rat Monoamine Oxidase, MAO-B, Peripheral (MAOBP), Maob (gene 25750), sequence (P19643 whole entry, looked up): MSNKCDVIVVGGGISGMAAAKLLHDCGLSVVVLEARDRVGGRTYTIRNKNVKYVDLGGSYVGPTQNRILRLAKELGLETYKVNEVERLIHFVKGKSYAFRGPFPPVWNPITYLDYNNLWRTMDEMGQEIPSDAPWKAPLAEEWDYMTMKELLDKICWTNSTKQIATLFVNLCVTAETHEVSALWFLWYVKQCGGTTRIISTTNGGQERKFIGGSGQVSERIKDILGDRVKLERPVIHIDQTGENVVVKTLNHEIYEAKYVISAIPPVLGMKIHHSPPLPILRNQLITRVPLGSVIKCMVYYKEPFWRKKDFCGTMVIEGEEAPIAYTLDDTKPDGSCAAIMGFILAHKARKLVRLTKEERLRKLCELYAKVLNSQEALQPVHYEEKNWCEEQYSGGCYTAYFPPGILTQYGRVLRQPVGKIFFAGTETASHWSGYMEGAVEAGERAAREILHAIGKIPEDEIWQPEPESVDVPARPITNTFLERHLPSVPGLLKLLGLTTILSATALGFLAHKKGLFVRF

[7] = biological target: human Adenosine A1 Receptor (AdoRA1), ADORA1 (gene 134) (UniProt P30542); experiment: NVS_GPCR_hAdoRA1: NovaScreen (NVS) G Protein-Coupled Receptor Assay for human Adenosine A1 Receptor (AdoRA1) (AID 2283254)
human Adenosine A1 Receptor (AdoRA1), ADORA1 (gene 134), sequence (P30542 whole entry, looked up): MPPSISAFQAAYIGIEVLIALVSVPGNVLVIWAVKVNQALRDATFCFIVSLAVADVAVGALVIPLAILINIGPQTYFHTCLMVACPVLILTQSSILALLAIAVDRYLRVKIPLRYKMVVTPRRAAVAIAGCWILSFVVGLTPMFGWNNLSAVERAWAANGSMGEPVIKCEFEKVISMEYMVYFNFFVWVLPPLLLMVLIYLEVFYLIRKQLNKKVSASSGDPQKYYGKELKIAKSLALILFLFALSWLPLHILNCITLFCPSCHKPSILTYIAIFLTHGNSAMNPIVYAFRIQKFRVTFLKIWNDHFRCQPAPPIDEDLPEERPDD
Method in brief: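 Membranes from human cortical tissue were incubated with radioligand and test chemical for 1 hour, then filtered and counted. Activity was taken as signal loss relative to DMSO, screened at 25 uM in duplicate before concentration-response follow-up.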

[8] = biological target: rat Monoamine Oxidase, MAO-B, Central (MAOBC), Maob (gene 25750) (UniProt P19643); experiment: NVS_ENZ_rMAOBC: NovaScreen (NVS) Enzymatic Assay for rat Monoamine Oxidase, MAO-B, Central (MAOBC) (AID 2283238)
rat Monoamine Oxidase, MAO-B, Central (MAOBC), Maob (gene 25750), sequence (P19643 whole entry, looked up): as the sequence (P19643 whole entry, looked up) above
Method in brief: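 Cell-free radiometric assay, rat brain lysate. Read-out: scintillation counts, 1.17 h post-dosing. Screen 25 uM in duplicate; actives (e.g. ≥30% inhibition) then singleton concentration-response, max 50 uM. Activity loss fitted relative to DMSO.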

[9] = tested on: bovine Angiotensin II Receptor Type 2 (AT2), gene 407157; experiment: NVS_GPCR_bAT2: NovaScreen (NVS) G Protein-Coupled Receptor Assay for bovine Angiotensin II Receptor Type 2 (AT2) (AID 2283240)
Method in brief: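 Radioligand displacement on bovine cerebellar membranes, 1 hour incubation, filter-based scintillation counting; loss of signal vs DMSO. Duplicate single-point screen at 25 uM, then concentration-response to 50 uM maximum.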

[10] = NVS_GPCR_bNPY_NonSelective: NovaScreen (NVS) G Protein-Coupled Receptor Assay for bovine Neuropeptide Y (NPY) Receptor, Non-selective Binding (AID 2283245)
Method in brief: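 Displacement of radioligand from bovine hippocampal membrane receptors, read by filtration and scintillation counting after 1 hour. Concentration-response to a top of 50 uM followed a 25 uM duplicate primary screen. Loss of signal versus DMSO.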

[11] = biological target: human Serotonin, 5-Hydroxytryptamine Receptor 2A (5HT2A), HTR2A (gene 3356) (UniProt P28223); experiment: NVS_GPCR_h5HT2A: NovaScreen (NVS) G Protein-Coupled Receptor Assay for human Serotonin, 5-Hydroxytryptamine Receptor 2A (5HT2A) (AID 2283249)
human Serotonin, 5-Hydroxytryptamine Receptor 2A (5HT2A), HTR2A (gene 3356), sequence (P28223 whole entry, looked up): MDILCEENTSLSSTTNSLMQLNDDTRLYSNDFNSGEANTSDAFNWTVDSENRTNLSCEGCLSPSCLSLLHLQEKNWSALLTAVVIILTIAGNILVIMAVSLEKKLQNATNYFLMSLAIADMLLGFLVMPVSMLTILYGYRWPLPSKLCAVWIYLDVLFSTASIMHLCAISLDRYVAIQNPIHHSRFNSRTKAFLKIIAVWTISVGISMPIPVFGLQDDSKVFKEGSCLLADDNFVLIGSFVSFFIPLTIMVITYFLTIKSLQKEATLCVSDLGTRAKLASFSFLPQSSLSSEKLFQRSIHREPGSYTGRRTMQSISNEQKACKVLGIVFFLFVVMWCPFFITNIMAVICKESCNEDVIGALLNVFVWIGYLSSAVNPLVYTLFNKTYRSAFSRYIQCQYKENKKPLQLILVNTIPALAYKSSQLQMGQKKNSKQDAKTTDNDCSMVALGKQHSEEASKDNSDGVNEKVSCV
Method in brief: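 Radioligand displacement on human cortex tissue extract, counted by filtration and scintillation 1.5 h post-dosing. Initial single-concentration screen at 25 uM in duplicate, concentration series in follow-up; DMSO as baseline.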

[12] = biological target: human Serotonin, 5-Hydroxytryptamine Receptor 6 (5HT6), HTR6 (gene 3362) (UniProt P50406); experiment: NVS_GPCR_h5HT6: NovaScreen (NVS) G Protein-Coupled Receptor Assay for human Serotonin, 5-Hydroxytryptamine Receptor 6 (5HT6) (AID 2283253)
human Serotonin, 5-Hydroxytryptamine Receptor 6 (5HT6), HTR6 (gene 3362), sequence (P50406 whole entry, looked up): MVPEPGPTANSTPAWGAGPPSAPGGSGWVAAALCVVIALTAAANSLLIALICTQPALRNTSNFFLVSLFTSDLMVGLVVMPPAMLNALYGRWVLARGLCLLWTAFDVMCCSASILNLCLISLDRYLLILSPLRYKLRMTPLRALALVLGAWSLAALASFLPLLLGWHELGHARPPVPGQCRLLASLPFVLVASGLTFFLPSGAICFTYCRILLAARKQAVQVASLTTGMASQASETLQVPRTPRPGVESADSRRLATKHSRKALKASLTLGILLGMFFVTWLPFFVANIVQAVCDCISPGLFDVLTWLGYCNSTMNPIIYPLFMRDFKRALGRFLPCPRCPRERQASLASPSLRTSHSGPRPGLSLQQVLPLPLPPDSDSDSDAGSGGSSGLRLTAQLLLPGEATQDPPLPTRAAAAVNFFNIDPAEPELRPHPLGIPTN
Method in brief: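 Filter scintillation counting of radioligand displacement from HEK293-expressed 5HT6, 1 hour post-dose, with loss of signal relative to DMSO. Single 25 uM duplicates first, with concentration series for confirmation.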

[13] = biological target: sheep Cyclooxygenase-1 (Cox1), PTGS1 (gene 443551) (UniProt P05979); experiment: NVS_ENZ_oCOX1: NovaScreen (NVS) Enzymatic Assay for sheep Cyclooxygenase-1 (Cox1) (AID 2283239);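 further: actives reduce cyclooxygenase activity so potencies are for inhibitors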
sheep Cyclooxygenase-1 (Cox1), PTGS1 (gene 443551), sequence (P05979 whole entry, looked up): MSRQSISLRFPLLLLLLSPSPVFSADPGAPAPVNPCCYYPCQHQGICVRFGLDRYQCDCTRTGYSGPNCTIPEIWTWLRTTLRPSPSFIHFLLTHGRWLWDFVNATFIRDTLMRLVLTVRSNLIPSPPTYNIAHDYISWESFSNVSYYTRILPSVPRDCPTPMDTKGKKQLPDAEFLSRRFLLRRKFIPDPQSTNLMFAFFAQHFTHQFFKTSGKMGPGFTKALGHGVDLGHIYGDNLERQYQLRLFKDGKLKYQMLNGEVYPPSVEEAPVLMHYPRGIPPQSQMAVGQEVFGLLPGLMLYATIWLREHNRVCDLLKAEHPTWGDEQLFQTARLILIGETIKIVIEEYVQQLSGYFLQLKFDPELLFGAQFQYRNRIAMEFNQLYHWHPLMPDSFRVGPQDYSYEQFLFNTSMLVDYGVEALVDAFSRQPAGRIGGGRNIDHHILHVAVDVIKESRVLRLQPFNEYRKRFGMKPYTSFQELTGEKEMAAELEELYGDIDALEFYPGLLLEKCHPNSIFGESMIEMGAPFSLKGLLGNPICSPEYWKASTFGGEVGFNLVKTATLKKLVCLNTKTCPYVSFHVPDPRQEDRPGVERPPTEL
Method in brief: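 Native ovine seminal vesicle protein serves as enzyme source in this biochemical assay. Colorimetric signal is recorded 0.66 h after chemical addition, and decreases versus the DMSO control define activity.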

[14] = tested on: bovine Histamine 1 Receptor (H1), gene 281231; experiment: NVS_GPCR_bH1: NovaScreen (NVS) G Protein-Coupled Receptor Assay for bovine Histamine 1 Receptor (H1) (AID 2283246)
Method in brief: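 Hits from a 25 uM duplicate primary screen were retested in concentration series (top 50 uM); binding measured as scintillation-counted displacement of radioligand from bovine cerebellar membranes after 1 h, normalised to DMSO.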

[15] = biological target: Adenosine receptor A1 (Bos taurus) (UniProt P28190); experiment: NVS_GPCR_bAdoR_NonSelective: NovaScreen (NVS) G Protein-Coupled Receptor Assay for bovine Adenosine Receptor (AdoR), Non-selective Binding (AID 2283244)
Adenosine receptor A1 (Bos taurus), sequence (P28190 whole entry, looked up): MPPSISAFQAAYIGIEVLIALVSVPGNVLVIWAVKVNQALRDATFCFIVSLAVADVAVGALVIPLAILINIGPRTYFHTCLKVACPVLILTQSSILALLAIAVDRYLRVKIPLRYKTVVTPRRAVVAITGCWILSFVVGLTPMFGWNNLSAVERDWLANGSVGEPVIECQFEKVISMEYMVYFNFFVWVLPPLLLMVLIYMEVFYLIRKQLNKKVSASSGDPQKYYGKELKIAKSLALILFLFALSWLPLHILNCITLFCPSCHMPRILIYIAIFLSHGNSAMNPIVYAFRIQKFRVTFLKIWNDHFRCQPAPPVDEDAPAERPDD
Method in brief: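 Cell-free binding with membranes from bovine striatum: radioligand displaced by test chemical, read after 1 h by filtration and scintillation. Single-point 25 uM duplicate primary, 50 uM top concentration in follow-up curves, DMSO baseline.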

[16] = biological target: guinea pig Leukotriene D4 Receptor (LTD4), CYSLTR1 (gene 100135514) (UniProt Q2NNR5); experiment: NVS_GPCR_gLTD4: NovaScreen (NVS) G Protein-Coupled Receptor Assay for guinea pig Leukotriene D4 Receptor (LTD4) (AID 2283248)
guinea pig Leukotriene D4 Receptor (LTD4), CYSLTR1 (gene 100135514), sequence (Q2NNR5 whole entry, looked up): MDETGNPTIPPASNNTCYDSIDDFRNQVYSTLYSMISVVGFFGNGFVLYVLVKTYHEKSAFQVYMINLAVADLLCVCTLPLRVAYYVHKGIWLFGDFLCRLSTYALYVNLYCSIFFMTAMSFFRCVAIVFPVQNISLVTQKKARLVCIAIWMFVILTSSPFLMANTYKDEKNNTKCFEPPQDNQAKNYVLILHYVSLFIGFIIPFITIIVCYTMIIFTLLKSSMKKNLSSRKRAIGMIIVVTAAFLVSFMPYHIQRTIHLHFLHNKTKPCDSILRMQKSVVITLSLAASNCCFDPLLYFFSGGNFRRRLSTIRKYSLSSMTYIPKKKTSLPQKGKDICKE
Method in brief: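 Guinea pig lung membrane preparation; bound radioligand measured by filter scintillation after 1 h, loss of signal versus DMSO marking displacement. Compounds tested at 25 uM in duplicate, hits retested to max 50 uM.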

## C[Si](Cn1cncn1)(c1ccc(F)cc1)c1ccc(F)cc1
[1]
  AC50: 25 µM (active)
[2]
  AC50: 34 µM (active)
[3]
  AC50: 7.85 µM (active)
[4]
  AC50: 25 µM (active)
[5]
  AC50: 16.6 µM (active)

## FC(F)C(F)(F)OCC(Cn1cncn1)c1ccc(Cl)cc1Cl (stereo not drawn)
[6]
  outcome: inactive
[4]
  outcome: inactive
[7]
  AC50: 25 µM (active)

## CC[C@H](C)[C@H]1O[C@]2(C=C[C@@H]1C)C[C@@H]1C[C@@H](C/C=C(\C)[C@@H](O[C@H]3C[C@H](OC)[C@@H](O[C@H]4C[C@H](OC)[C@@H](NC)[C@H](C)O4)[C@H](C)O3)[C@@H](C)/C=C/C=C3\CO[C@@H]4[C@H](O)C(C)=C[C@@H](C(=O)O1)[C@]34O)O2
[1]
  outcome: inactive
[8]
  outcome: inactive
[9]
  outcome: inactive
[2]
  outcome: inactive
[10]
  AC50: 20.6 µM (active)
[11]
  AC50: 26.9 µM (active)
[3]
  AC50: 7.94 µM (active)
[4]
  AC50: 25 µM (active)
[12]
  AC50: 13.9 µM (active)
[5]
  AC50: 4.29 µM (active)

## CC1(C(=O)Nc2ccc(O)c(Cl)c2Cl)CCCCC1
[2]
  outcome: inactive

## CSC1=N[C@@](C)(c2ccccc2)C(=O)N1Nc1ccccc1
[8]
  outcome: inactive

## CCCSP(=O)(OCC)SCCC
[13]
  outcome: inactive

## Nc1nc(N)nc(NC2CC2)n1
[6]
  outcome: inactive

## CN(C)C(=O)Nc1cccc(C(F)(F)F)c1
[1]
  AC50: 25 µM (active)
[2]
  AC50: 29.7 µM (active)
[14]
  outcome: inactive

## CON=C(C(=O)OC)c1ccccc1CON=C(C)c1cccc(C(F)(F)F)c1
[9]
  outcome: inactive

## COP(=O)(OC)OC(Br)C(Cl)(Cl)Br (stereo not drawn)
[8]
  outcome: inactive
[15]
  AC50: 25 µM (active)
[10]
  outcome: inactive
[16]
  AC50: 0.00229 µM (active)
[4]
  AC50: 33.3 µM (active)
[12]
  AC50: 9.88 µM (active)

## S=C1NCCN1
[6]
  outcome: inactive
